Measurements published in PubChem BioAssay AID709 (SRMLSC, 2007).
Screen size: about 65,000 compounds; about 3,600 (5.5%) were called active. The entries come from a sample that favours actives as a whole. Unmarked numbers belong to inactive results.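 Rule for the calls: active = at 10 µM, mean starting fluorescence two-fold or more over control wells; inactive = the rest.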

Assay: intrinsic fluorescence of library compounds, ex339/em460 – biochemical, MLSMR library, data from DPM-DC assay, artefact control, profiling panel (AID 709);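 note: signal is the first read of a kinetic run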
Conditions: compound autofluorescence, ex339/em460 nm, NADH buffer; at 10 µM; hits give high values; 1 = no-compound wells, NADH background

| Compound | fluorescence fold increase |
| --- | --- |
| Cc1c(C)c2cc3c4c(oc3c(C)c2oc1=O)CCCC4 | 1.64 |
| Cn1cccc1C1(C(F)(F)F)NCCNC1=O (centres undefined) | 1.11 |
| Fc1ccc2[nH]c3c(N4CCSCC4)ncnc3c2c1 | 1.68 |
| O=C(OCC(=O)N1CCN(C(=O)c2ccco2)CC1)c1ccccc1Cc1ccccc1 | 0.99 |
| COc1cc(-c2nc(-c3ccncc3)no2)cc(OC)c1OC | 1.03 |
| Cc1ccc2[nH]c3c(c2c1)CN(C(=O)CN1CCN(c2ccccc2)CC1)CC3 | 1.21 |
| Cc1ccc(C(c2nnnn2CS(=O)(=O)c2ccc(C)cc2)N2CCC(C(N)=O)CC2)cc1 (centres undefined) | 1.03 |
| CCn1nc(NC(=O)c2ccco2)c2cc3ccc(C)cc3nc21 | 3.62 (active) |
| CCCC(=O)NC(C)C(c1cccs1)N1CCN(c2ccccc2)CC1 (centres undefined) | 0.99 |
| Cc1ccc(CCn2c3c(c4ccccc42)CN(C)CC3)cn1 | 1.12 |
| CC(C)C1N=C2c3ccccc3N=C(SCC(=O)c3ccc(O)c(O)c3)N2C1=O (centres undefined) | 1.21 |
| COC(=O)C(C)Sc1ccc2nnc(-c3cccc(F)c3)n2n1 (centres undefined) | 2.06 (active) |
| CCOc1ccc2[nH]c(=O)c(CN(Cc3nnnn3CCc3ccccc3)CC3CCCO3)cc2c1 (centres undefined) | 1.82 |
| Cc1ccc2c(c1)c1ncnc(N3CCc4ccccc4C3)c1n2C | 3.33 (active) |
| Nc1ncc(-c2cc3ccccc3oc2=O)s1 | 1.43 |
| Cc1cc2cc(CN(Cc3cccs3)Cc3nnnn3CC3CCCO3)c(=O)[nH]c2cc1C (centres undefined) | 1.42 |
| COC(=O)c1cnn2c(C(F)(F)F)cc(-c3ccco3)nc12 | 2.46 (active) |
| CS(=O)(=O)NCc1ccc(C(=O)NCc2ccccc2)cc1 | 1.04 |
| CCSc1nc(C)nc2c1oc1ccccc12 | 1.02 |
| CCN(CC)C(=O)CSc1nnc(-c2cccc(OC)c2)o1 | 1.05 |
| O=C(Cn1c(-c2ccccn2)nc2ccccc21)NCCN1CCOCC1 | 1.39 |
| CCN(Cc1cc2cc(C)ccc2[nH]c1=O)S(=O)(=O)c1ccccc1 | 1.54 |
| COc1ccc(C2CC(=O)C=C(NCC3CCCO3)C2)cc1 (centres undefined) | 1.07 |
| O=C(NCCc1ccc2c(c1)OCCO2)c1cc2ccccc2o1 | 1.11 |
| COc1ccc(S(=O)(=O)Nc2ccc3c(c2)OCO3)cc1Cl | 1.03 |
| Cc1ccccc1CN1CCN(CC(=O)NCc2ccccn2)C1=O | 1.13 |
| COc1ccc(-c2c3c(=O)n(C)c(=O)n(C)c3cn2NC(C)=O)cc1 | 2.81 (active) |
| CCOC(=O)c1cc2cc(C)ccc2[nH]1 | 1.67 |
| COc1ccc2nc(N3CCCC(O)C3)c(C#N)cc2c1 (centres undefined) | 2.58 (active) |
